# From the supplement of paper PMC8728848
# Many of the other results were omitted from the sample, so the strongest signals are more common in it than they were.
# B1: SP15308A-bot-339-19-339 (Bacteroides ovatus) (protein)
# chain: ACNNEWEDEQYEQYISFKSPIPAGGEGVTDIYVRYKEDGKVTYRLPIVVSGSTTNTLDREVHIAVDKDTLETLNIERFSIHRPGLWYTALEEDKYDFPKTVHISAGSSVEQLNIDFNLQGIDMLEKWVLPLTIVDDPSYNYKSHPRKNYAKALLRVIPFNNYSGSYTSSAMKVYTYINGKPDTNARTANKRTGYVINDNTVFFYAGLISEDLDKEVREKYKINVHFNEDGTLHMEQGDPTNKMKFELIGTPTYSKTSVMDATRPYLERRYVQIMFEYDFEDFSYGGNGVDVIPIKYKVEGSMTLQRNINTQIPDEDQQIEW
# How the values were obtained:
# Test in all cases: glycan array binding signal (z-score within array); higher = stronger binding
# Details in all cases: glycan notation: IUPAC condensed, linker removed
# [1] = target: Fuc(a1-2)Gal(b1-3)GlcNAc(b1-2)Man(a1-3)[Fuc(a1-2)Gal(b1-3)GlcNAc(b1-2)Man(a1-6)]Man(b1-4)GlcNAc(b1-4)[Fuc(a1-6)]GlcNAc
# Method in brief: (§1)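 Arrays were curated from the Consortium for Functional Glycomics database, 3228 in total, and kept only where the protein sequence was available. Binding is expressed as a within-array Z-score. This score was averaged across arrays of the same protein sequence at different concentrations or buffers and across linkers, and negative values can be read as non-binding.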
# [2] = target: Fuc(a1-2)Gal(b1-3)GlcNAc(b1-3)[Gal(b1-4)GlcNAc(b1-6)]Gal(b1-4)Glc
# Method in brief: as §1
# [3] = target: Fuc(a1-2)[Gal(a1-3)]Gal(b1-4)GlcNAc(b1-3)[Fuc(a1-2)[Gal(a1-3)]Gal(b1-4)GlcNAc(b1-6)]GalNAc
# Method in brief: as §1
# [4] = target: Fuc(a1-2)[GalNAc(a1-3)]Gal(b1-3)GlcNAc(b1-3)GalNAc
# Method in brief: as §1
# [5] = target: Fuc(a1-2)[GalNAc(a1-3)]Gal(b1-4)GlcNAc(b1-3)Gal(b1-4)GlcNAc(b1-3)Gal(b1-4)GlcNAc
# Method in brief: as §1
# [6] = target: Fuc(a1-3)[Gal(b1-4)]GlcNAc(b1-2)Man
# Method in brief: as §1
# Fuc(a1-4)GlcNAc = target: Fuc(a1-4)GlcNAc
# Method in brief: as §1
# [7] = target: Gal(a1-3)[Gal(a1-4)]Gal(b1-4)GlcNAc
# Method in brief: as §1
# Gal(a1-4)Gal(b1-4)GlcNAc = target: Gal(a1-4)Gal(b1-4)GlcNAc
# Method in brief: as §1
# Gal(a1-6)Glc = target: Gal(a1-6)Glc
# Method in brief: as §1
# Gal(b1-2)Gal = target: Gal(b1-2)Gal
# Method in brief: as §1
# Gal(b1-3)GlcNAc = target: Gal(b1-3)GlcNAc
# Method in brief: as §1
# [8] = target: Gal(b1-3)GlcNAc(a1-3)Gal(b1-4)GlcNAc
# Method in brief: as §1
# Gal(b1-3)GlcNAc(b1-2)Man = target: Gal(b1-3)GlcNAc(b1-2)Man
# Method in brief: as §1
# [9] = target: Gal(b1-3)GlcNAc(b1-3)Gal(b1-4)Glc
# Method in brief: as §1
# [10] = target: Gal(b1-3)GlcNAc(b1-3)GalNAc
# Method in brief: as §1
# [11] = target: Gal(b1-4)GlcNAc(b1-2)[Gal(b1-4)GlcNAc(b1-6)]Man(a1-6)[GlcNAc(b1-4)][Gal(b1-4)GlcNAc(b1-2)Man(a1-3)]Man(b1-4)GlcNAc(b1-4)GlcNAc
# Method in brief: as §1
# [12] = target: Gal(b1-4)GlcNAc(b1-3)Gal(b1-4)GlcNAc(b1-3)Gal(b1-4)GlcNAc(b1-2)Man(a1-3)[Gal(b1-4)GlcNAc(b1-3)Gal(b1-4)GlcNAc(b1-3)Gal(b1-4)GlcNAc(b1-2)Man(a1-6)]Man(b1-4)GlcNAc(b1-4)[Fuc(a1-6)]GlcNAc
# Method in brief: as §1
# [13] = target: Gal(b1-4)GlcNAc(b1-3)Gal(b1-4)GlcNAc(b1-3)Gal(b1-4)GlcNAc(b1-3)Gal(b1-4)GlcNAc(b1-3)Gal(b1-4)GlcNAc(b1-2)[Gal(b1-4)GlcNAc(b1-3)Gal(b1-4)GlcNAc(b1-3)Gal(b1-4)GlcNAc(b1-3)Gal(b1-4)GlcNAc(b1-3)Gal(b1-4)GlcNAc(b1-6)]Man(a1-6)[Gal(b1-4)GlcNAc(b1-3)Gal(b1-4)GlcNAc(b1-3)Gal(b1-4)GlcNAc(b1-3)Gal(b1-4)GlcNAc(b1-3)Gal(b1-4)GlcNAc(b1-2)Man(a1-3)]Man(b1-4)GlcNAc(b1-4)[Fuc(a1-6)]GlcNAc
# Method in brief: as §1
# Gal3S(b1-3)GalNAc = target: Gal3S(b1-3)GalNAc
# Method in brief: as §1
# Gal3S(b1-4)Glc = target: Gal3S(b1-4)Glc
# Method in brief: as §1
# Gal3S4S(b1-4)GlcNAc = target: Gal3S4S(b1-4)GlcNAc
# Method in brief: as §1
# GalNAc(a1-3)GalNAc = target: GalNAc(a1-3)GalNAc
# Method in brief: as §1
# GalNAc(b1-4)GlcNAc = target: GalNAc(b1-4)GlcNAc
# Method in brief: as §1
# [14] = target: GalNAc(b1-4)GlcNAc(b1-2)Man(a1-3)[GalNAc(b1-4)GlcNAc(b1-2)Man(a1-6)]Man(b1-4)GlcNAc(b1-4)GlcNAc
# Method in brief: as §1
# GlcA(b1-3)GlcNAc = target: GlcA(b1-3)GlcNAc
# Method in brief: as §1
# [15] = target: GlcNAc(a1-4)Gal(b1-4)GlcNAc(b1-3)Gal(b1-4)Glc
# Method in brief: as §1
# [16] = target: GlcNAc(b1-2)Man(a1-3)[GlcNAc(b1-4)][GlcNAc(b1-2)Man(a1-6)]Man(b1-4)GlcNAc(b1-4)[Fuc(a1-6)]GlcNAc
# Method in brief: as §1
# [17] = target: GlcNAc(b1-2)[GlcNAc(b1-4)]Man(a1-3)[GlcNAc(b1-4)][GlcNAc(b1-2)Man(a1-6)]Man(b1-4)GlcNAc(b1-4)GlcNAc
# Method in brief: as §1
# [18] = target: GlcNAc(b1-2)[GlcNAc(b1-4)]Man(a1-3)[GlcNAc(b1-4)][GlcNAc(b1-2)[GlcNAc(b1-6)]Man(a1-6)]Man(b1-4)GlcNAc(b1-4)GlcNAc
# Method in brief: as §1
# [19] = target: GlcNAc(b1-3)Gal(b1-4)GlcNAc(b1-2)Man(a1-3)[GlcNAc(b1-3)Gal(b1-4)GlcNAc(b1-2)Man(a1-6)]Man(b1-4)GlcNAc(b1-4)[Fuc(a1-6)]GlcNAc
# Method in brief: as §1
# [20] = target: GlcNAc(b1-3)Gal(b1-4)GlcNAc(b1-3)[GlcNAc(b1-3)Gal(b1-4)GlcNAc(b1-3)]GalNAc
# Method in brief: as §1
# GlcNAc(b1-3)Man = target: GlcNAc(b1-3)Man
# Method in brief: as §1
# [21] = target: GlcNAc(b1-4)GlcNAc(b1-4)GlcNAc(b1-4)GlcNAc(b1-4)GlcNAc
# Method in brief: as §1
# [22] = target: Man(a1-2)Man(a1-2)Man(a1-3)Man
# Method in brief: as §1
# [23] = target: Neu5Ac(a2-3)Gal(b1-3)GalNAc
# Method in brief: as §1
# Neu5Ac(a2-3)Gal(b1-4)Glc = target: Neu5Ac(a2-3)Gal(b1-4)Glc
# Method in brief: as §1
# [24] = target: Neu5Ac(a2-3)Gal(b1-4)GlcNAc(b1-3)Gal(b1-3)GlcNAc
# Method in brief: as §1
# [25] = target: Neu5Ac(a2-3)Gal(b1-4)GlcNAc(b1-3)Gal(b1-4)GlcNAc(b1-3)GalNAc
# Method in brief: as §1
# [26] = target: Neu5Ac(a2-3)Gal(b1-4)[Fuc(a1-3)]GlcNAc(b1-3)GalNAc
# Method in brief: as §1
# Neu5Ac(a2-3)GalNAc = target: Neu5Ac(a2-3)GalNAc
# Method in brief: as §1
# Neu5Ac(a2-6)GalNAc = target: Neu5Ac(a2-6)GalNAc
# Method in brief: as §1
# [27] = target: Neu5Ac(a2-8)Neu5Ac(a2-3)[Gal(b1-3)GalNAc(b1-4)]Gal(b1-4)Glc
# Method in brief: as §1
# [28] = target: Neu5Ac(a2-8)Neu5Gc(a2-3)Gal(b1-4)GlcNAc
# Method in brief: as §1
# [29] = target: Neu5Gc(a2-3)Gal(b1-3)[Fuc(a1-4)]GlcNAc
# Method in brief: as §1
binder,measurement,setting,value
B1,glycan array binding signal (z-score),[1],0.285
same,glycan array binding signal (z-score),[2],-0.461
same,glycan array binding signal (z-score),[3],8.34
same,glycan array binding signal (z-score),[4],0.521
same,glycan array binding signal (z-score),[5],0.178
same,glycan array binding signal (z-score),[6],0.187
same,glycan array binding signal (z-score),Fuc(a1-4)GlcNAc,19.1
same,glycan array binding signal (z-score),[7],1.28
same,glycan array binding signal (z-score),Gal(a1-4)Gal(b1-4)GlcNAc,0.261
same,glycan array binding signal (z-score),Gal(a1-6)Glc,0.432
same,glycan array binding signal (z-score),Gal(b1-2)Gal,0.055
same,glycan array binding signal (z-score),Gal(b1-3)GlcNAc,0.061
same,glycan array binding signal (z-score),[8],0.217
same,glycan array binding signal (z-score),Gal(b1-3)GlcNAc(b1-2)Man,2.76
same,glycan array binding signal (z-score),[9],-0.437
same,glycan array binding signal (z-score),[10],0.029
same,glycan array binding signal (z-score),[11],-0.304
same,glycan array binding signal (z-score),[12],2.77
same,glycan array binding signal (z-score),[13],0.968
same,glycan array binding signal (z-score),Gal3S(b1-3)GalNAc,0.97
same,glycan array binding signal (z-score),Gal3S(b1-4)Glc,0.257
same,glycan array binding signal (z-score),Gal3S4S(b1-4)GlcNAc,0.201
same,glycan array binding signal (z-score),GalNAc(a1-3)GalNAc,1.35
same,glycan array binding signal (z-score),GalNAc(b1-4)GlcNAc,1.18
same,glycan array binding signal (z-score),[14],1.54
same,glycan array binding signal (z-score),GlcA(b1-3)GlcNAc,-0.486
same,glycan array binding signal (z-score),[15],0.185
same,glycan array binding signal (z-score),[16],-0.474
same,glycan array binding signal (z-score),[17],1.11
same,glycan array binding signal (z-score),[18],-0.391
same,glycan array binding signal (z-score),[19],0.083
same,glycan array binding signal (z-score),[20],0.148
same,glycan array binding signal (z-score),GlcNAc(b1-3)Man,-0.188
same,glycan array binding signal (z-score),[21],-0.452
same,glycan array binding signal (z-score),[22],-0.468
same,glycan array binding signal (z-score),[23],1.94
same,glycan array binding signal (z-score),Neu5Ac(a2-3)Gal(b1-4)Glc,0.997
same,glycan array binding signal (z-score),[24],0.117
same,glycan array binding signal (z-score),[25],-0.51
same,glycan array binding signal (z-score),[26],1.76
same,glycan array binding signal (z-score),Neu5Ac(a2-3)GalNAc,0.234
same,glycan array binding signal (z-score),Neu5Ac(a2-6)GalNAc,-0.36
same,glycan array binding signal (z-score),[27],-0.083
same,glycan array binding signal (z-score),[28],-0.21
same,glycan array binding signal (z-score),[29],-0.412
